Assay results from publication PMC4336329 (PLoS ONE, 2015).
Screen size: about 310,000 compounds; about 14,000 (4.5%) showed an effect of 50% or more. Effects have a minus sign here. This excerpt belongs to a sample that is enriched for strong results.

The molecules below were run against human ether-à-go-go-related gene (hERG) potassium channel (human, UniProt Q12809) (assay: primary screen, population patch clamp on CHO cells stably expressing hERG; higher = less effect of the substance).
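Further: peak tail current of the secondary pulse compared with the same well before compound.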

Sequence of human ether-à-go-go-related gene (hERG) potassium channel (Q12809 whole entry, looked up): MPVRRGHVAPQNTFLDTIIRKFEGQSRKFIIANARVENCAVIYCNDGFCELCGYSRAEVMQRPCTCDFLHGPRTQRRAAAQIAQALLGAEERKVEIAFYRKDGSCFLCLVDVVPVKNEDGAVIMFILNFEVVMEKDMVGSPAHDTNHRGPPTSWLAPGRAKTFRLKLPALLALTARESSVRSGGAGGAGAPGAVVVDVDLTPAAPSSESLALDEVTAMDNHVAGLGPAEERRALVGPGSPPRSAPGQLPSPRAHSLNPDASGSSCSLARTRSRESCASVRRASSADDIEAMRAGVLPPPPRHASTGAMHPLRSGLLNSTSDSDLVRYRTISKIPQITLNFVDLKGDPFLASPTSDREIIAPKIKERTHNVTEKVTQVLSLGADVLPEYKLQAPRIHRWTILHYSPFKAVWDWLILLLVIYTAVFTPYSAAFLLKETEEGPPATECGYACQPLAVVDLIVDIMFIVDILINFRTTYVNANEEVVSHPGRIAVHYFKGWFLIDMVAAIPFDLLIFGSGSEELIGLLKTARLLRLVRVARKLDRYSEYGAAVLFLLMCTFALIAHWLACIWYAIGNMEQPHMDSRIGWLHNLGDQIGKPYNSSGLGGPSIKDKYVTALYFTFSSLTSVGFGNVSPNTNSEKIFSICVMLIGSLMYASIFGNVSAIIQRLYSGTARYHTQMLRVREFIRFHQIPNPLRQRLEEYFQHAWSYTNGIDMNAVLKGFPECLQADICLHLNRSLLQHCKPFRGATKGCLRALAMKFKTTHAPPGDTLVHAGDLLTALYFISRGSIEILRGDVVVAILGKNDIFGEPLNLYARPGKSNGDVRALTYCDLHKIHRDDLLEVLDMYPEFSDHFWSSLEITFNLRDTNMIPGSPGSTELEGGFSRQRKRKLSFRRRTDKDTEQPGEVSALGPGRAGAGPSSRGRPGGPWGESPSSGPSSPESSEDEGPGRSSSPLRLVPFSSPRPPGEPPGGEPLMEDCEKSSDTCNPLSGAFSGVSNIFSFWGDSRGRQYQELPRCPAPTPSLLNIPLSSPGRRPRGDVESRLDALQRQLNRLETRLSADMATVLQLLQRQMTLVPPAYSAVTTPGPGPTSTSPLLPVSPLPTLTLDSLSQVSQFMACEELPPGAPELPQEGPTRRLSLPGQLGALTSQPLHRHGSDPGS

| Structure (SMILES) | hERG current change (%, negative = inhibition) at 10uM [%] |
| --- | --- |
| O=C1CSc2ccccc2N1Cc1ccccc1F | -55.8 |
| Cc1cccc(NC(=O)c2ccc3nc(N4CCOCC4)sc3c2)c1C | -34.7 |
| CC(=O)Nc1cccc(/C(C)=N/NC(=O)c2cc(-c3ccncc3)nc3ccccc23)c1 | -6.95 |
| COCCNC(=O)C(c1ccc(O)cc1)N(Cc1ccco1)C(=O)CCC(=O)Nc1ccccn1 (centres unmarked) | 23.8 |
| Cc1ccc2c(O)c(C)c(=O)[nH]c2n1 | 24.3 |
| COc1ccc(C)cc1-n1nnnc1SCc1cc(=O)n2cc(C)ccc2n1 | -51.1 |
| O=C(CSc1n[nH]c(=O)n1Cc1ccco1)c1ccc2c(c1)OCCO2 | 15 |
| O=C(O)CC12C[C@H]3C[C@@H](C1)CC(n1ncc(N4CCN(c5ccccc5)CC4)c(Cl)c1=O)(C3)C2 | 6.36 |
| CC1CCCC(C)N1C(=O)Cn1cc(C#N)c2ccccc21 (centres unmarked) | 9.8 |
| Nc1nc(CN2CCN(Cc3ccccc3)CC2)nc(N2CCCc3ccccc32)n1 | -56.5 |
| CSc1ccc(CN2CCN(CCC(C)C)C(CCO)C2)cc1 (centres unmarked) | -63.3 |
| CN1CCN(/N=C/c2nc(-c3ccccc3)n3ccccc23)CC1 | -19.9 |
| COc1cc(C(=O)Nc2nccs2)cc(OC)c1OC | 3.55 |
| COc1ccc2c(c1)Sc1ccccc1N2CCN(C)C.O=C(O)C(=O)O | -21.3 |
| CCOCC(=O)Nc1ccccc1C(=O)N1CCOCC1 | -0.166 |
| CCN1CCN(S(=O)(=O)c2ccc(Cl)c(C(=O)N(C)Cc3ccccc3)c2)CC1 | -28.8 |
| COc1ccc(C(=O)N/C(=C\c2ccccc2)C(=O)N2CCOCC2)cc1 | -8.27 |
| CCN(CC(=O)Nc1ccc(NC(C)=O)cc1)C(=O)/C=C/c1cn(-c2ccccc2)nc1-c1ccc(F)cc1 | 5.58 |
| COc1ccccc1-n1c(CCC(=O)O)ccc1-c1ccccc1 | -12.9 |
| NS(=O)(=O)c1ccc(NC(=O)CN2CCN(S(=O)(=O)/C=C/c3ccccc3)CC2)cc1 | -9.04 |
| CCCCN(C)C(=O)c1nc2ccccn2c1CN1CCN(c2cnccn2)CC1 | -12.4 |
| CC(=O)Nc1ccccc1NC(=O)C/C(C)=N/NC(=O)c1ccccn1 | 16.1 |
| CCCN1CCC(NCc2cn(C)nc2-c2ccc(Oc3ccccc3)cc2)CC1 | -66.1 |

| Structure (SMILES) | hERG current change (%, negative = inhibition) at 10uM [%] |
| --- | --- |
| CCC(C)(C(=O)Nc1c(C)cccc1C)N(C)C(=O)c1ccc2ccccc2n1 (centres unmarked) | 8.52 |
| C=CCN(Cc1ccc(Cl)s1)C(=O)CNC(=O)CNC(=O)c1ccc(Cl)cc1Cl | -70.6 |
| CCOC(=O)c1cc2c(s1)-c1c(C)cccc1OC2 | 7.36 |
| CCC(CC)C(=O)c1c[nH]c(C(=O)N2CCN(c3ccccc3F)CC2)c1 | 25.2 |
| Cc1cccc(NC(=O)c2cc(-c3cc(Cl)ccc3O)n[nH]2)c1 | 18.2 |
| Cc1nc(N2CCN(c3ccccn3)CC2)c2c(C)c(C(=O)Nc3ccccc3F)sc2n1 | -55.3 |
| Cc1ccccc1N(CC(=O)NCCSC1CCCCC1)S(=O)(=O)c1ccccc1 | -16 |
| O=C(c1ccc(Cl)c(S(=O)(=O)N2CCCC2)c1)N1CCN(c2ccccn2)CC1 | -31.3 |
| CCCCCOc1ccc(/C(C)=N/NC2=NCCN2)cc1 | -39.8 |
| CS(=O)(=O)N1CCC(C(=O)NCc2ccco2)CC1 | 6.1 |
| CN1C(=O)c2ccc(NC(=O)c3c(F)c(F)c(F)c(F)c3F)cc2C1=O | 18.3 |
| O=C(C1=C[C@H](c2ccc3c(c2)OCO3)C[C@H](OCc2ccc(CO)cc2)O1)N1CCN(Cc2ccc3c(c2)OCO3)CC1 | -17.2 |
| COc1ccc(C2/C(=C(\O)c3ccc4c(c3)OCCO4)C(=O)C(=O)N2Cc2ccco2)c(OC)c1 (centres unmarked) | -9.64 |
| COC(=O)CSc1nnc(SCc2ccccc2)s1 | 7.89 |
| Cc1cc(C)cc(OCC(=O)Nc2ccc(N3CCCC3)cc2)c1 | 11.9 |
| CCCN(Cc1nc(-c2ccc(Cl)cc2)no1)CC1CCCO1 (centres unmarked) | -8.15 |
| O=C(NCc1ccccc1Cl)c1cccc(NC2=NC3CS(=O)(=O)CC3S2)c1 (centres unmarked) | 13.1 |
| Cc1sc(NC(=O)c2cc(-c3ccc(Cl)cc3)nc3ccccc23)c(C(N)=O)c1C | 5.31 |
| Cc1oc(-c2ccc(Cl)cc2)nc1CS(=O)CC(=O)NCCCN1CCOCC1 (centres unmarked) | -3.95 |
| O=C(N/N=C/c1cc(Br)cs1)c1ccc2c(c1)OCCO2 | 10.2 |
| Cc1nc(SCn2nnc3ccccc3c2=O)nc(C)c1C | -12.3 |
| Cn1nc(C(C)(C)C)cc1NC(=O)Nc1ccc(F)cc1F | 5.93 |
| Cl.Clc1cccc(-c2ccc(CNCc3ccccn3)o2)c1 | -16.2 |

| Structure (SMILES) | hERG current change (%, negative = inhibition) at 10uM [%] |
| --- | --- |
| Cc1ccccc1NC(=O)NCC1CCN(Cc2cccc(Cl)c2)CC1 | -60 |
| O=C(/C=C/c1cccc(F)c1)N1CCN(c2ccccn2)CC1 | -118 |
| CCN1C=C(Cc2cccs2)C2=C(C1)C(c1cccs1)C(C#N)=C(N)O2 (centres unmarked) | -16.8 |
| COc1ccc(Br)cc1CN1CCN(CCO)CC1 | -0.9 |
| Cc1cccc(CN2CCC(C(=O)Nc3ccc(Oc4cccnc4)cc3)CC2)c1 | -14 |
| O=C(c1cc(C2CC2)nc2ccccc12)N1N=C(C(F)F)CC1(O)C(F)F (centres unmarked) | -18.3 |
| O=C1Nc2cc(C(=O)NCCCN3CCCC3)ccc2S/C1=C/c1ccccc1F | -69.5 |
| Cc1c(C)c2ccc(OCC(=O)Nc3cccnc3)c(C)c2oc1=O | 3.99 |
| CCCCN(CC)CCNC(=S)Nc1ccc2nc(N3CCN(C)CC3)cc(C)c2c1 | -0.781 |
| O=C(COc1ncnc2ccccc12)N1CCN(S(=O)(=O)c2ccc(Cl)cc2)CC1 | -9.26 |
| Cc1ccc(C(=O)N2CCCC(Nc3ccc(F)cc3)C2)cc1C (centres unmarked) | 0.463 |
| Nc1nc(NC(=O)c2ccccc2)nn1-c1ccccc1 | -70.9 |
| COC(=O)c1ccc(N2CCc3ccccc32)c([N+](=O)[O-])c1 | 10.5 |
| CSc1ccc(CNCC(O)c2ccccc2)cc1.Cl (centres unmarked) | -55 |
| Cc1ccc(OCC(=O)N(Cc2cccs2)C2CCS(=O)(=O)C2)cc1 (centres unmarked) | -8.3 |
| Oc1ccc(/C=N/NP(=S)(c2ccccc2)c2ccccc2)cc1 | -3.89 |
| CN(C)S(=O)(=O)c1ccc(Cl)c(NC(=O)CSc2nc3ccccc3c(=O)n2CCCN2CCOCC2)c1 | -73.9 |
| COc1ccc(-c2oc3ncn(Cc4ccco4)c(=N)c3c2-c2ccc(OC)cc2)cc1 | -49.4 |
| COc1cc(NC(=O)CN(C)S(=O)(=O)c2ccc3c(c2)CCC(=O)N3)cc(OC)c1 | -23.9 |
| COc1cc(N)ccc1NC(=O)c1cc2ccccc2o1 | 13.1 |
| Cc1ccc(C(=O)Nc2cc(C(F)(F)F)ccc2-n2cncn2)o1 | -9.88 |
| CC(=O)Nc1ccc(CN2CCCC(C(=O)c3ccc(C(F)(F)F)cc3)C2)cc1 (centres unmarked) | -77.3 |
| O=C(O)c1cc(-c2ccc3c(c2)OCO3)nc2ccc(Br)cc12 | 9.07 |

| Structure (SMILES) | hERG current change (%, negative = inhibition) at 10uM [%] |
| --- | --- |
| O=C(N/N=C/c1ccncc1)c1cccc(NC(=O)c2ccccc2Cl)c1 | -2.33 |
| COc1ccc(CCC(=O)Nc2cccc(Cl)c2)cc1 | -1.25 |
| O=C1CSC(c2cn(-c3ccccc3)nc2-c2cc3ccccc3oc2=O)N1Cc1ccccc1 (centres unmarked) | 5.85 |
| COc1cc(C)c(NC(=S)Nc2cccc(Cl)c2C)cc1OC | 11.1 |
| COc1ccc(S(=O)(=O)N2CCOC2CNC(=O)C(=O)NCCCN2CCOCC2)cc1OC (centres unmarked) | 8.41 |
| COc1ccc(/C=N/NC(=O)CC(=O)NC2CCCCC2)cc1 | 5.89 |
| O=C(N/N=C/c1ccc[nH]1)c1ccc(O)cc1 | 19.6 |
| CCCCNC(=O)CSc1nnc(NC(C)=O)s1 | -10.6 |
| COc1ccc(CC(=O)Nc2c(C(=O)N3CCN(c4ccccc4)CC3)oc3ccccc23)cc1OC | -32.4 |
| CCOC(=O)C1CCN(Cc2cn(C)nc2-c2ccc(Oc3ccccc3)cc2)CC1 | -44.9 |
| CC(C(=O)N1CCN(c2ccccc2)CC1)c1ccc([N+](=O)[O-])cc1 (centres unmarked) | -42.7 |
| Cc1ccc(C2=NS(=O)(=O)N(C)C(C(=O)Nc3cc(C)n(CC(=O)N4CCCCC4)n3)=C2)cc1 | 10.3 |
| O=C1CN(C(=O)COC(=O)C2CC(=O)N(Cc3ccco3)C2)c2ccccc2N1 (centres unmarked) | -7.99 |
| O=C(C1CCN(c2nc(-c3ccccc3)nc3c2CCC3)CC1)N1CCC(O)CC1 | -33.4 |
| NC(=S)N/N=C1\CC(c2ccc3c(c2)OCCCO3)Oc2ccc(F)cc21 (centres unmarked) | 6.23 |
| Cc1ccccc1-c1nc(CN2CCC(C(=O)N3CCC(C(N)=O)CC3)CC2)c(C)o1 | 2.7 |
| Cc1c(C)n(C)c2ccc(C(=O)NCCCN3CCN(c4ccc(F)cc4)CC3)cc12 | -66.6 |
| CNC(=O)c1cc2c(=O)n3cc(C)ccc3nc2n(C(C)C)c1=N | -77.1 |
| O=C(N/C(=C/c1ccccc1)C(=O)N1CCOCC1)c1ccc([N+](=O)[O-])cc1 | -64.2 |
| CCC1CCC(N2CCN(c3ccccc3F)CC2)CC1 (centres unmarked) | -22.2 |
